The entries come from a sample that favours hits as a whole.
CD40 NFkB inh: CD40 pathway inhibition in BL2 cells. BL2 NF-kB luciferase reporter, CD40L-induced, 4 h. inhibition, % at 10 µM. AID 1053188. hit rate 0.94% among 83,000;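 active means mean inhibition of at least 50% with a set share of replicates also reaching that level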;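 further: 0% = neutral control wells and 100% = IKK inhibitor VII at 50 µM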
* marks the source's active call; other numbers are inactive results; [ ] = dose if it differs, or a comment.

SMILES | CD40 NFkB inh
C[C@@H](O)C#Cc1ccc([C@H]2[C@H]3CN(C(=O)c4ccncc4)CCCCN3[C@H]2CO)cc1 | -2[25 µM]
COc1ccc2c3c(n(C)c2c1)[C@H](CO)N(CC1CC1)CC31CN(C(=O)c2ccc3c(c2)OCO3)C1 | -5[25 µM]
CCN1CCN(c2nc(-c3ccccn3)nc3ccccc23)CC1 | -25
CN1CCN(Cc2nc3c(c(=O)n(C)c(=O)n3C)n2CCCc2ccccc2)CC1 | 3
Cc1ccc(-c2ccc([C@H]3[C@H](CO)N4C(=O)CN(C(=O)NC(C)C)C[C@@H]34)cc2)cc1 | -14[25 µM]
Cc1nnc(C)c2c(C)n(/N=C/c3cc(Br)ccc3O)c(C)c12 | -1
COCC(=O)N1[C@@H](C#N)[C@@H](c2ccc(C#Cc3ccccc3F)cc2)[C@@H]1CO | -14[25 µM]
C[C@H](CO)N1C[C@H](C)[C@@H](CN(C)Cc2ccc3c(c2)OCO3)OCCCC[C@H](C)Oc2ccc(NS(=O)(=O)c3cn(C)cn3)cc2C1=O | -23[25 µM]
COc1ccc(C(=O)/C=C/C(=O)N(CC(=O)NC2CCCCC2)Cc2ccccc2OC)c(O)c1 | 2
Cc1ccc(-c2nc3ccccc3s2)cc1S(=O)(=O)N1CCOCC1 | -4
C[C@H]1CN([C@@H](C)CO)C(=O)CCCn2nncc2CO[C@H]1CN(C)CC1CC1 | 5
N#C[C@H]1[C@H](c2ccc(C#Cc3cccc(F)c3)cc2)[C@@H](CO)N1C(=O)C1CC1 | 37
N#C[C@H]1[C@@H](c2ccc(C#Cc3cccc(F)c3)cc2)[C@H](CO)N1C(=O)C1CC1 | -1
O=C(NC1CC1)c1cc2ccccc2o1 | -4
CCCNC(=O)N1[C@H](C#N)[C@H](c2ccc(C#Cc3cccc(F)c3)cc2)[C@H]1CO | 77*[25 µM]
COc1c(C)c2c(c(O)c1C/C=C(/C)CCC(=O)O)C(=O)OC2 | -9[25 µM]
COc1ccc(S(=O)(=O)Nc2ccc3c(c2)C(=O)N([C@H](C)CO)C[C@H](C)[C@@H](CN(C)Cc2ccc(C(F)(F)F)cc2)OCCCC[C@@H](C)O3)cc1 | 53*[25 µM]
CN(C)Cc1csc(NC(=O)Nc2cccc(Cl)c2)n1 | -13
COc1ccc(NC(=O)N[C@@H]2CC[C@H](CCNC(=O)CCN3CCCCC3)O[C@H]2CO)cc1 | 1
C[C@H]1CN([C@@H](C)CO)C(=O)c2c(c3ccccc3n2C)-c2ccccc2CO[C@H]1CN(C)S(=O)(=O)c1ccccc1F | -4
Cn1cnc(S(=O)(=O)N2CC[C@H]3[C@H](CO)Nc4ccc(-c5ccccc5F)cc4[C@H]32)c1 | -10[25 µM]
COc1ccc(C(=O)Nc2ccc3[nH]ccc3c2)cc1 | 75*
N#C[C@H]1[C@@H](c2ccc(C#Cc3ccccc3F)cc2)[C@@H](CO)N1C(=O)C1CCCCC1 | 29
CN1CCN(C(=O)C[C@H]2CC[C@H]3[C@H](COc4ccc(NC(=O)C5CCCC5)cc4C(=O)N3C)O2)CC1 | 9
COc1ccc(-c2ccc3c(c2)[C@@H]2[C@@H](CCN2C(=O)c2cccc(F)c2)[C@H](CO)N3C)cc1 | -6[25 µM]
SMILES | CD40 NFkB inh
COc1cccc(S(=O)(=O)N(C)C[C@H]2OCc3ccccc3-c3c(n(C)c4ccccc34)C(=O)N([C@H](C)CO)C[C@@H]2C)c1 | 57*[25 µM]
COc1ccc(-c2ccc3c(c2)[C@@H]2[C@@H](CCN2C(=O)C2CCC2)[C@H](CO)N3C)cc1 | 58*
CCOC(=O)C1CCN(C2CCN(Cc3nc(-c4ccccc4)no3)CC2)CC1 | 4
C[C@@H](O)C#Cc1ccc([C@H]2[C@@H](CO)N3CCCCN(C(=O)c4cccc(F)c4)C[C@@H]23)cc1 | 10[25 µM]
CCOC(=O)N(C)C[C@H]1OCc2ccccc2-c2c(n(C)c3ccccc23)C(=O)N([C@@H](C)CO)C[C@@H]1C | -4
CC(=NNc1nc2ccccc2s1)c1ccncn1 | 63*
CO[C@H](CN(C)S(=O)(=O)c1ccc(F)cc1)[C@H](C)CN(C(=O)Nc1ccccc1F)[C@@H](C)CO | -19
O=C(c1ccc2c(c1)OCO2)N1C[C@@H]2N[C@H](C1)C2c1ccc(/C=C/c2ccccc2)cc1 (stereo not given in full) | 14[25 µM]
COc1ccc2c3c(n(C)c2c1)[C@H](CO)N(C(=O)Nc1ccc(F)cc1)CC31CCN(C(=O)Nc2ccc(F)cc2F)CC1 | 68*[25 µM]
Cc1cc(Br)c(OCc2ccc(C(=O)N/N=C/c3ccc[nH]3)cc2)c(Br)c1 | 75*
N#C[C@H]1[C@H](c2ccccc2C2=CCCC2)[C@@H](CO)N1C(=O)C1CCOCC1 | 1[25 µM]
COc1ccccc1NC(=O)N1C[C@@H]2[C@H](c3ccccc31)[C@@H](CO)N2C(=O)C1CC1 | 4
CC(C)NC(=O)N1[C@@H](CO)[C@@H]2c3ccccc3N(C)C[C@@H]21 | -17[25 µM]
O=C(CCS(=O)(=O)c1ccccc1)Nc1ccc(N2CCOCC2)cc1 | -25
N#C[C@H]1[C@@H](c2ccccc2C2=CCCCC2)[C@H](CO)N1S(=O)(=O)c1ccccc1 | 11[25 µM]
O=C(c1cccnc1)N1CCCCN2[C@H](C1)[C@H](c1ccc(C#Cc3ccccn3)cc1)[C@@H]2CO | -6[25 µM]
c1ccc(CCNc2nc(-c3ccccn3)nc3ccccc23)cc1 | 43*
C[C@@H]1CN([C@H](C)CO)C(=O)CCCn2cc(nn2)CO[C@@H]1CN(C)Cc1ccncc1 | -2
CCc1csc(N2[C@H](C#N)[C@@H](c3ccc(-c4ccc(F)cc4)cc3)[C@@H]2CO)n1 | 19
Cn1cnc([N+](=O)[O-])c1Oc1cccc2ccccc12 | 29
COc1cccc(-c2ccc3c(c2)[C@@H]2[C@@H](CCN2C(=O)c2ccccn2)[C@@H](CO)N3C)c1 | -26[25 µM]
NCCOc1ccc(C23CC4CC(CC(C4)C2)C3)cc1 | 104*
N#Cc1cccc(-c2ccc3c(c2)[C@@H]2[C@@H](CCN2C(=O)CN2CCOCC2)[C@H](CO)N3)c1 | -12[25 µM]
Nc1nc(N)c2cc(Sc3cccc(C(F)(F)F)c3)ccc2n1 | 31
COc1ccccc1NC(=O)N1C[C@H]2[C@@H](c3ccccc31)[C@H](CO)N2C(=O)c1ccccc1 | 9[25 µM]
SMILES | CD40 NFkB inh
CO[C@@H](CN(C)S(=O)(=O)c1ccc(F)cc1)[C@@H](C)CN(C(=O)Nc1ccccc1F)[C@@H](C)CO | -27
CN1C[C@@H]2[C@H](c3ccccc31)[C@@H](CO)N2C(=O)C1CCCC1 | -49
CCCC#Cc1ccc2c(c1)[C@@H]1[C@@H](CCN1C(=O)C1CCC1)[C@@H](CO)N2 | -61
C[C@@H]1CCCCO[C@@H](CN(C)C(=O)C2CCCCC2)[C@@H](C)CN([C@H](C)CO)C(=O)c2cc(NS(=O)(=O)c3ccccc3)ccc2O1 | 67*[25 µM]
N#C[C@H]1[C@H](c2ccc(C#CC3CCCC3)cc2)[C@@H](CO)N1C(=O)Nc1ccc(F)cc1 | 29
O=C(N/N=C/c1ccc[nH]1)c1ccc(O)cc1 | -39
CCN1CCN(C(=O)c2ccc(-c3nc4ccccc4s3)s2)CC1 | -45
COc1ccc(-c2cc(=O)c3c(C)cc(O)cc3o2)cc1 | -60
O=C(C[C@@H]1C[C@@H]2c3cc(NC(=O)Nc4ccc(F)cc4)ccc3O[C@@H]2[C@@H](CO)O1)NC1CCCC1 | 3
